Test [1] relates to Human papillomavirus type 1a protein E7 (residues 44-93). The test can be described thus: small molecules binding HPV E7 44-93 – biochemical, small-molecule microarray, residues 44-93, 635 nm fluorescence, primary screen (AID 1108).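 Note: E7 fragment applied at 1 µg/mL in TBST for 1 h at 4 C; score combines spot fluorescence with its signal to noise ratio.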 The note with it: fluorescence 635 nm, higher = more signal.
Test [2] in a line: hepatitis C replication reporter changes, two-sided – Huh7 cells, luciferase reporter, HCV replication inhibitor project, primary screen (AID 1109).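 Note: huh7 hepatoma cells harbouring a luciferase neomycin HCV replicon reporter; luciferase luminescence as measure of HCV replicon replication; test concentration not given here.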 The following applies: Huh7 HCV replicon luciferase reporter, 48 h; higher = more signal.
The target of test [3] is Left-right determination factor 2 (Homo sapiens) (UniProt O00292). The test can be described thus: small molecules binding LEFTY2 protein – biochemical, small-molecule microarray, 635 nm fluorescence scan, primary screen (AID 1110). The following applies: higher = more signal.
Left-right determination factor 2 (Homo sapiens), sequence (O00292 whole entry, looked up): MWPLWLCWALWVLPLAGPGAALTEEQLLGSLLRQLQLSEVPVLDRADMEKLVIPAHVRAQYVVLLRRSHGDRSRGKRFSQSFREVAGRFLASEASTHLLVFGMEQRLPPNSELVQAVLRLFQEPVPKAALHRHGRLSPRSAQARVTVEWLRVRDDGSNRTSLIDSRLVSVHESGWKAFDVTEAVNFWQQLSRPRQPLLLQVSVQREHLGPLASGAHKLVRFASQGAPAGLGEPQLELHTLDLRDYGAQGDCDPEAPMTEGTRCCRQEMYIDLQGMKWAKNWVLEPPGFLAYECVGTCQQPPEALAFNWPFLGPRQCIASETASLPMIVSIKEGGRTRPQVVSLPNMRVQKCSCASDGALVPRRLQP
The target in test [4] is Calmodulin-1 (Homo sapiens) (UniProt P0DP23). The test can be described thus: small molecules binding calmodulin-1 with EGTA – biochemical, small-molecule microarray, Cy5-labelled CALM1, profiling panel (AID 1111).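 Note: labelled calmodulin applied in Tris saline Tween buffer holding calcium plus EGTA and DTT.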 The following applies: Cy5-CALM1 binding fluorescence, higher = more signal.
The target is the same in test [5]. Kind of test: small molecules binding Ca-loaded calmodulin-1 – biochemical, small-molecule microarray, Cy5-labelled CALM1, plus calcium, artefact control for SMM control-protein annotation, profiling panel (AID 1112).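 Note: score merges spot fluorescence with signal to noise from triplicate slides.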 The following applies: Cy5-CALM1 binding fluorescence, higher = more signal.
Test [6] in a line: probe aWnt5a binding to arrayed compounds – biochemical, biotinylated probe, 635/667 nm fluorescence, primary screen (AID 1113).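 Note: score merges 667 nm fluorescence intensity with signal-to-noise per printed feature.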 The following applies: small-molecule microarray, higher = more signal.
Test [7] in a line: probe aShh binding to arrayed compounds – biochemical, biotinylated probe, 635/667 nm fluorescence, primary screen (AID 1114).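 Note: probe is biotin-labelled aShh protein from a stem cell growth factor screen; measures binding of labelled protein to compounds printed on the slide; score merges feature fluorescence at 667 nm with signal-to-noise.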 The note with it: small-molecule microarray, higher = more signal.
Test [8] is described as follows: probe aNog binding to arrayed compounds – biochemical, biotinylated probe, 635/667 nm fluorescence, primary screen (AID 1115).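 Note: probe is biotinylated aNog protein used at 0.15 µg/mL for 1 h at 4 C; z-score combines 667 nm fluorescence of each spot with its signal to noise.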 The note with it: small-molecule microarray, higher = more signal.
For test [9], the target named is Torsin-1A-interacting protein 1 (Homo sapiens) (UniProt Q5JTV8). Kind of test: compound microarray binding of lysate hLAP1 – cell lysate, small-molecule microarray, COS7 lysate, 635/667 nm fluorescence, primary screen (AID 1116). The following applies: 635 nm fluorescence, higher = more signal.
Torsin-1A-interacting protein 1 (Homo sapiens), sequence (Q5JTV8 whole entry, looked up): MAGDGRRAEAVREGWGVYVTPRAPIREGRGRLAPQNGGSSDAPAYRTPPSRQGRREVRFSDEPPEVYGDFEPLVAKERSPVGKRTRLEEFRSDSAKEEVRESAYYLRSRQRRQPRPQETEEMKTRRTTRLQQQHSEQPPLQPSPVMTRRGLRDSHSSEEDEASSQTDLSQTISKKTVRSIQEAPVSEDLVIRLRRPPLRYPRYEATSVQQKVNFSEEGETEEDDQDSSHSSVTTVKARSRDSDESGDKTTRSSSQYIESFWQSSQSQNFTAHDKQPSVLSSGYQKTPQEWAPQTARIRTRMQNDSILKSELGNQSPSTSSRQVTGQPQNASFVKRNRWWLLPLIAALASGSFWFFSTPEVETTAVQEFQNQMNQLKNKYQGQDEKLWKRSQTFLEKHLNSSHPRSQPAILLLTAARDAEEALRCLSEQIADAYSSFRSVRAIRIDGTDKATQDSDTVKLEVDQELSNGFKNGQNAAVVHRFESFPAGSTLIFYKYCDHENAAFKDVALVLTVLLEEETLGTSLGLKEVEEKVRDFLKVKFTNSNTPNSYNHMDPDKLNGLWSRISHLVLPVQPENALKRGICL
Test [10] has as its target Alpha-bungarotoxin (Bungarus multicinctus) (UniProt P60615). Kind of test: compounds binding labelled alpha-BTX control protein – biochemical, small-molecule microarray, Alexa647 label, 635/667 nm fluorescence, artefact control for SMM control protein annotation, profiling panel (AID 1117). The following applies: alpha-BTX-A647 binding fluorescence, higher = more signal.

The target of another test is Albumin (Bos taurus) (UniProt P02769). Kind of test: compounds binding labelled BSA control protein – biochemical, small-molecule microarray, Alexa647 label, 635/667 nm fluorescence, artefact control for SMM control protein annotation, profiling panel (AID 1118).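 Note: score merges 667 nm emission intensity and signal-to-noise per printed compound spot.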 The following applies: BSA-A647 binding, fluorescence 635 nm, higher = more signal.
Albumin (Bos taurus), sequence (P02769 whole entry, looked up): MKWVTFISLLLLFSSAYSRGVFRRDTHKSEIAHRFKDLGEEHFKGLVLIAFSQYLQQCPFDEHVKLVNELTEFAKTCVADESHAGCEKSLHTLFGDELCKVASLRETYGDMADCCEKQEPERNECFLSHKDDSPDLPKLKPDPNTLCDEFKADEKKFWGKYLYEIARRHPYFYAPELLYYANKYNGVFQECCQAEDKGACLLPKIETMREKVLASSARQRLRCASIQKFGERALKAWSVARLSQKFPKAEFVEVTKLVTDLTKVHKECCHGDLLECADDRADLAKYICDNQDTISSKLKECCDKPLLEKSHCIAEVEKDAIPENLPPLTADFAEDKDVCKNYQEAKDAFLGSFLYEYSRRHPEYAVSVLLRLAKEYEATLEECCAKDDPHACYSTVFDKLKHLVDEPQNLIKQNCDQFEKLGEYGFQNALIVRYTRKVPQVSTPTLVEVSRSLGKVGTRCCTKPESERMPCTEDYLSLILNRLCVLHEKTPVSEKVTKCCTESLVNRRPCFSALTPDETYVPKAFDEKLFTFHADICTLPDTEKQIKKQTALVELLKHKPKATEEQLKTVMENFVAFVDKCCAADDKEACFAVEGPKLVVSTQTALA
A short description of test [11]: probe aXIP binding to arrayed compounds – biochemical, NeuroSMM set, 635/667 nm fluorescence, primary screen (AID 1119).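 Note: probe is the protein aXip251-270 applied at 1 µg/mL to compound-printed slides; binding of probe to printed compounds measured as 667 nm fluorescence plus signal to noise.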 The following applies: small-molecule microarray, higher = more signal, called active from +8 up or from −8 down.
A short description of test [12]: probe aNOTCH3 binding on compound microarray – biochemical, small-molecule microarray, 635/667 nm fluorescence, primary screen (AID 1120).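 Note: probe is a biotin-tagged antibody raised against NOTCH3 rather than NOTCH3 protein; score merges spot fluorescence near 667 nm with spot signal to noise.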 The note with it: higher = more signal.
A short description of test [13]: probe aNOTCH2 binding on compound microarray – biochemical, small-molecule microarray, 635/667 nm fluorescence, primary screen (AID 1121).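 Note: score merges feature fluorescence read at 667 nm with its signal to noise.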 The following applies: higher = more signal.
The target in test [14] is Carbonic anhydrase 2 (Homo sapiens) (UniProt P00918). Kind of test: compounds binding carbonic anhydrase 2 – biochemical, small-molecule microarray, Alexa647-labelled CAII, profiling panel (AID 1122). The note with it: CAII-A647 binding fluorescence, higher = more signal.
Test [15] is described as follows: COS7 lysate on small-molecule microarray, probe aHis, 635 nm (AID 1123).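 Note: z-score combines 667nm fluorescence intensity with signal-to-noise per printed compound spot.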 The note with it: COS7 cell lysate, fluorescence, higher = more signal.
Test [16] in a line: probe aLAP1 signal on lysate-treated microarray – cell lysate, small-molecule microarray, COS7 lysate, primary screen (AID 1124).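 Note: lysate comes from COS7 cells expressing LAP1 and is applied at 0.3 µg/mL; score merges spot fluorescence near 667 nm with signal-to-noise over triplicate slides.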 The following applies: probe aLAP1, fluorescence, higher = more signal.
In a further test the test system is Sam68 (KHDRBS1). Kind of test: compounds binding KHDRBS1 protein – biochemical, small-molecule microarray, 635 nm fluorescence, primary screen (AID 1125).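 Note: score merges 667 nm channel intensity with signal to noise over triplicate slides.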 The note with it: higher = more signal.
Test [17] relates to Chordin-like protein 2 (CHRDL2). Kind of test: compounds binding chordin-like 2 – biochemical, small-molecule microarray, 635 nm fluorescence, primary screen (AID 1126).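 Note: printed compound slides probed with Chrdl2 protein at 4 µg/mL for 1 h at 4 C; score merges 667 nm emission intensity with signal to noise over three replicate slides.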 The following applies: fluorescence 635 nm, higher = more signal.
For test [18], the target named is Concanavalin-A (Canavalia ensiformis) (UniProt P02866). Kind of test: compounds binding concanavalin A lectin – biochemical, small-molecule microarray, Alexa647 label, 635 nm, artefact control for SMM control protein annotation, primary screen (AID 1127).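 Note: z combines 667 nm emission intensity with signal-to-noise across three replicate slides.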 The following applies: ConA-A647 binding fluorescence, higher = more signal.
Concanavalin-A (Canavalia ensiformis), sequence (P02866 whole entry, looked up): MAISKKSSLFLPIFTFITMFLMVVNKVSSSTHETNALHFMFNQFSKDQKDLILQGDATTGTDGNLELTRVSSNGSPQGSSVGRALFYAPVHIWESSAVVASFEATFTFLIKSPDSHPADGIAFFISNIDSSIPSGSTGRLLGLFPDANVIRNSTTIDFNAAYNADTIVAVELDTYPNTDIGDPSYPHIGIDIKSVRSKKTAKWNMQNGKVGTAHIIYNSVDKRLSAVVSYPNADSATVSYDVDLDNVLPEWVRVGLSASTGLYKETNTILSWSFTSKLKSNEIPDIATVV

The source made the active and inactive calls.

Alpha-bungarotoxin (Bungarus multicinctus), sequence (P60615 whole entry, looked up): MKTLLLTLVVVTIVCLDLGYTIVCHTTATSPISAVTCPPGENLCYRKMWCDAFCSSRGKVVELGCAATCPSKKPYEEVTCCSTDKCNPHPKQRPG

Take `CCOC(=O)C1=CC[C@@H](c2ccc(C(F)(F)F)cc2)N(S(=O)(=O)c2ccc(C)cc2)[C@H]1c1ccccc1`: the composite z-score stood at 0.277 in test [1]; 0.221 in test [3]; 2.08 in [4]; 0.55 in test [5]; 0.201 in test [6]; 0.109 in test [7]. Further, the composite z-score in test [8] worked out at 1.43; in test [9], 1.51; in [10], 1.56; in the test with Albumin (Bos taurus), 0.871; in [12] it was 0.158; in [13], 0.21. For the same compound, the composite z-score is 0.603 in test [14]; 2.27 in test [15]; 0.782 in test [16]; 1.31 in the test with Sam68 (KHDRBS1); -0.863 in test [17]; 1.13 in [18]. In addition, the z-score in test [2] was -1.1. The composite Z-score in [11] was 0.506 (inactive).

For the compound `CCCCN1CC=CC23O[C@@H]4C=CCCOC(=O)C4[C@H]2C(=O)N(CCCCCO)[C@@H]3C1=O` (stereo not given in full), the composite z-score in [1] is -0.977; in [3] it was -0.646; in [4] it was -0.107; in [5] it was -0.589; in [6] it was -0.208; in test [7], -0.138. Besides, the composite z-score was -0.033 in test [8]; -0.865 in [9]; 0.0086 in test [10]; 0.438 with Albumin (Bos taurus); -0.297 in test [12]; -0.132 in test [13]. Moreover, the composite z-score in test [14] was 0.861; in test [15], -0.0221; in [16] it was -0.327; in the test with Sam68 (KHDRBS1), -0.444; in [17], -0.882; in test [18], -0.131. Moreover, in [2], the z-score is -0.698. Further, in test [11], the composite Z-score was 0.251 (inactive).

For `O=C(NCc1ccccc1)[C@@H]1c2ccccc2C(=O)N(C2Cc3ccccc3C2)[C@H]1c1ccc(CO)cc1`, the composite z-score in test [1] was -0.146; in test [3] it was -0.322; in test [4], 0.158; in [5], 0.229; in [6], -0.101; in test [7], 0.194. Also, the composite z-score was 1.13 in [8]; 0.628 in [9]; 1.22 in [10]; 0.0732 with Albumin (Bos taurus); 0.0711 in [12]; -0.0249 in test [13]. Moreover, the composite z-score is 0.767 in test [14]; 1.35 in test [15]; 0.0541 in test [16]; 0.958 with Sam68 (KHDRBS1); -0.357 in [17]; 0.899 in test [18]. In addition, the z-score in test [2] is -0.51. The composite Z-score in [11] is 0.0702 (inactive).

Turning to `[N-]=[N+]=NCc1ccccc1C[C@@]1(C(=O)NCC(O)CO)N=C(c2ccc(OCCCO)cc2)O[C@@H]1c1ccccc1` (stereo not given in full), the composite z-score is 1.03 in test [1]; -1.38 in test [3]; 0.899 in test [4]; 1.25 in test [5]; -0.0285 in [6]; 0.156 in test [7]. The composite z-score in [8] was 0.723; in test [9], 1.01; in [10], 0.183; with Albumin (Bos taurus) it was 0.992; in test [12], -0.0077; in test [13], 0.0996. In addition, the composite z-score in [14] was 0.432; in test [15], 2.82; in test [16], -0.177; in the test on Sam68 (KHDRBS1), 0.331; in test [17] it was -0.247; in test [18], -1.11. Besides, in [2], the z-score was -1.41. For the same compound, the composite Z-score in test [11] was -0.191 (inactive).

As to `COCCOC(=O)N1C(=O)[C@@]2(c3cc(C#CC4=CCCCC4)ccc31)[C@H](c1ccc(OCCO)cc1)N1[C@H](c3ccccc3)[C@H](c3ccccc3)OC(=O)[C@H]1[C@@H]2C(=O)N1CCc2cc(OC)c(OC)cc2C1`, the composite z-score in test [1] is 1.24; in [3] it was 1; in test [4], 0.933; in test [5], 0.43; in [6], 0.139; in test [7], 0.0611. In addition, the composite z-score was 0.121 in [8]; 1.71 in test [9]; 0.595 in test [10]; 0.134 with Albumin (Bos taurus); 0.206 in [12]; -0.0677 in [13]. Besides, the composite z-score in test [14] is 0.342; in test [15] it was 1.01; in [16] it was 0.868; in the test with Sam68 (KHDRBS1), 1.31; in test [17], 0.839; in test [18], 0.922. For the same compound, the z-score in [2] is -0.829. Further, the composite Z-score in [11] was 0.111 (inactive).
